Test results from PubChem BioAssay (NCATS).
“And” between values parts separate entries of the source, which are not always exact repeats. Identical values can stand only once. Inconclusive results are not listed. A number with no mark means an inactive call. The source made the active and inactive calls. The call rests on the fitted dose curve; in most records, active means well fitted curve in the direction sought with a large enough effect; inconclusive means small, poorly fitted or top-dose-only effect, or another doubt; inactive means no such curve, though single readings can be large; an effect the other way counts as inactive or inconclusive.

Key:
CRL-7250 = normal cell line; assay: Cytotoxic Profiling of Annotated Libraries Using Quantitative High-Throughput Screening (AID 1296008); conditions: Five cell lines viability, CellTiter-Glo ATP luminescence, 48-72 h; max response: hits give low values; further: nearly all actives have a fitted effect of over 60% in size
How it was run: (§1)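 Cytotoxicity was measured as CellTiter-Glo ATP luminescence, read after 10 min at room temperature. Compound treatment of the cells lasted 48 or 72 hr at 37 degrees Celsius in a qHTS format.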

HEK293 = assay: as above; conditions: Five cell lines viability, CellTiter-Glo ATP luminescence, 48-72 h; max response: hits give low values
How it was run: as §1

HaCat = assay: as above; conditions: Five cell lines viability, CellTiter-Glo ATP luminescence, 48-72 h; max response: hits give low values
How it was run: as §1

KB-3-1 = assay: as above; conditions: Five cell lines viability, CellTiter-Glo ATP luminescence, 48-72 h; max response: hits give low values
How it was run: as §1

NIH3T3 = assay: as above; conditions: Five cell lines viability, CellTiter-Glo ATP luminescence, 48-72 h; max response: hits give low values
How it was run: as §1

MCC-26 = assay: qHTS assay to identify novel small-molecules to repurpose for Merkel cell carcinoma treatment (AID 1296009); conditions: MCC and control cell lines, CellTiter-Glo viability, 72 h; series mostly up to 46 µM; further: nearly all actives have a fitted effect of over 60% in size
How it was run: (§2)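 Cell viability measured by CellTiter-Glo following 72 hr compound treatment at 37 degree celsius, with NPC and MIPE libraries tested in 8- and 11-point concentration series.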

MKL-1 = assay: as above; conditions: MCC and control cell lines, CellTiter-Glo viability, 72 h; series mostly up to 46 µM
How it was run: as §2

MKL-2 = assay: as above; conditions: MCC and control cell lines, CellTiter-Glo viability, 72 h; series mostly up to 46 µM
How it was run: as §2

UISO = assay: as above; conditions: MCC and control cell lines, CellTiter-Glo viability, 72 h; series mostly up to 46 µM
How it was run: as §2

WaGa = assay: as above; conditions: MCC and control cell lines, CellTiter-Glo viability, 72 h; series mostly up to 46 µM
How it was run: as §2

C33A = assay: Primary qHTS to identify gynecologic anti-cancer compounds using libraries of approved drugs and bioactive compounds (AID 1345084); conditions: Gynecologic cancer cell panel viability, ATPlite luminescence, 48 h; series mostly up to 57.5 µM; further: nearly all actives have a fitted effect of over 55% in size
How it was run: (§3)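 Cells, 1,000 per well, plated 16 h, then exposed 48 h at 37 C to compounds. Viability by ATPlite luminescence after 15 min at room temperature.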

CAOV3 = assay: as above; conditions: Gynecologic cancer cell panel viability, ATPlite luminescence, 48 h; series mostly up to 57.5 µM
How it was run: as §3

CASKI = assay: as above; conditions: Gynecologic cancer cell panel viability, ATPlite luminescence, 48 h; series mostly up to 57.5 µM
How it was run: as §3

Hek293T = assay: as above; conditions: Gynecologic cancer cell panel viability, ATPlite luminescence, 48 h, control line for the selectivity index; series mostly up to 57.5 µM
How it was run: as §3

Es-2 = assay: as above; conditions: Gynecologic cancer cell panel viability, ATPlite luminescence, 48 h; series mostly up to 57.5 µM
How it was run: as §3

MCC-13 = assay: qHTS assay to identify novel small-molecules to repurpose for Merkel cell carcinoma treatment (AID 1296009); conditions: MCC and control cell lines, CellTiter-Glo viability, 72 h; series mostly up to 46 µM; further: nearly all actives have a fitted effect of over 60% in size
How it was run: as §2

HeLa = assay: Primary qHTS to identify gynecologic anti-cancer compounds using libraries of approved drugs and bioactive compounds (AID 1345084); conditions: Gynecologic cancer cell panel viability, ATPlite luminescence, 48 h; series mostly up to 57.5 µM; further: nearly all actives have a fitted effect of over 55% in size
How it was run: as §3
On the % scale 0 is the no-effect control and ±100 the full control effect; potency means the concentration at half of the fitted maximal effect.

**Q.** How did the Potency (CRL-7250) turn out when `COc1cc2c(cc1-c1c(C)noc1C)ncc1[nH]c(=O)n([C@H](C)c3ccccn3)c12` was run?
**A.** 3.26 µM (active)

**Q.** And the Potency (HEK293)?
**A.** 5.26 µM (active) and 4.11 µM (active)

**Q.** And the max response (HaCat)?
**A.** -12.8%

**Q.** And the Potency (KB-3-1)?
**A.** 16.6 µM (active)

**Q.** What about the Potency (NIH3T3) of the same molecule?
**A.** 20.9 µM (active)

**Q.** What about the Potency (MCC-26) of the same molecule?
**A.** 23.5 µM (active)

**Q.** What about the Potency (MKL-1) of the same molecule?
**A.** 18.7 µM (active)

**Q.** And the Potency (MKL-2)?
**A.** 2.64 µM (active)

**Q.** What about the Potency (UISO) of the same molecule?
**A.** 14.8 µM (active)

**Q.** And the Potency (WaGa)?
**A.** 5.9 µM (active)

**Q.** And the Potency (C33A)?
**A.** inactive

**Q.** And the Potency (CAOV3)?
**A.** inactive

**Q.** What about the Potency (CASKI) of the same molecule?
**A.** 3.98 µM (active)

**Q.** What about the Potency (Hek293T) of the same molecule?
**A.** inactive

**Q.** For `COc1cc(=C2C=c3ccccc3=N2)[nH]c1=Cc1[nH]c(C)cc1C`, which Potency (CRL-7250) is on record?
**A.** 11.8 µM (active)

**Q.** What about the Potency (HEK293) of the same molecule?
**A.** 8.33 µM (active)

**Q.** And the Potency (HaCat)?
**A.** 20.9 µM (active)

**Q.** What about the Potency (KB-3-1) of the same molecule?
**A.** 3.72 µM (active)

**Q.** And the Potency (NIH3T3)?
**A.** 18.7 µM (active)

**Q.** What about the Potency (UISO) of the same molecule?
**A.** 13.2 µM (active)

**Q.** And the Potency (WaGa)?
**A.** 23.5 µM (active)

**Q.** With `Cc1cc(N2CCOCC2)cc2[nH]c(-c3c(NC[C@@H](O)c4cccc(Cl)c4)cc[nH]c3=O)nc12` as the molecule, how does the Potency (CRL-7250) read?
**A.** 11.8 µM (active)

**Q.** And the Potency (HEK293)?
**A.** 2.96 µM (active) and 7.31 µM (active)

**Q.** And the Potency (HaCat)?
**A.** 4.18 µM (active) and 5.8 µM (active)

**Q.** What about the Potency (KB-3-1) of the same molecule?
**A.** 14.8 µM (active)

**Q.** What about the Potency (NIH3T3) of the same molecule?
**A.** 7.43 µM (active) and 13 µM (active)

**Q.** What about the Potency (MKL-2) of the same molecule?
**A.** inactive

**Q.** What about the Potency (UISO) of the same molecule?
**A.** 1.32 µM (active)

**Q.** What about the Potency (C33A) of the same molecule?
**A.** inactive

**Q.** And the Potency (Es-2)?
**A.** inactive

**Q.** With `CCOC(=O)C1=C(C)NC2=C(C(=O)CC(C)(C)C2)C1c1ccc(-c2ccccc2)cc1` (stereo not given) as the molecule, how does the Potency (CRL-7250) read?
**A.** 26.4 µM (active) and 10.3 µM (active)

**Q.** And the Potency (HEK293)?
**A.** 16.6 µM (active) and 2.91 µM (active)

**Q.** What about the Potency (HaCat) of the same molecule?
**A.** 7.31 µM (active)

**Q.** And the outcome (KB-3-1)?
**A.** inactive

**Q.** And the Potency (NIH3T3)?
**A.** 20.9 µM (active) and 5.8 µM (active)

**Q.** What about the Potency (MCC-13) of the same molecule?
**A.** inactive

**Q.** What about the Potency (MKL-2) of the same molecule?
**A.** 2.35 µM (active)

**Q.** What about the Potency (UISO) of the same molecule?
**A.** inactive

**Q.** And the Potency (Hek293T)?
**A.** 28.2 µM (active)

**Q.** With `COc1ccc(F)c(F)c1C(=O)c1cnc(NC2CCN(S(C)(=O)=O)CC2)nc1N` as the molecule, how does the Potency (CRL-7250) read?
**A.** 2.35 µM (active) and 3.66 µM (active)

**Q.** And the Potency (HEK293)?
**A.** 1.05 µM (active)

**Q.** What about the Potency (HaCat) of the same molecule?
**A.** 10.5 µM (active) and 5.17 µM (active)

**Q.** And the Potency (KB-3-1)?
**A.** 3.32 µM (active) and 4.11 µM (active)

**Q.** And the Potency (NIH3T3)?
**A.** 2.09 µM (active) and 3.26 µM (active)

**Q.** And the Potency (MKL-2)?
**A.** 11.8 µM (active)

**Q.** What about the Potency (UISO) of the same molecule?
**A.** 2.96 µM (active)

**Q.** And the Potency (C33A)?
**A.** 10 µM (active)

**Q.** And the Potency (CASKI)?
**A.** 10 µM (active)

**Q.** What about the Potency (Es-2) of the same molecule?
**A.** 3.16 µM (active)

**Q.** What about the Potency (HeLa) of the same molecule?
**A.** 2.82 µM (active)

**Q.** What about the Potency (Hek293T) of the same molecule?
**A.** 3.55 µM (active)

**Q.** What does the source list for `Cc1nc(Nc2n[nH]c3c2CN(C(=O)N[C@H](CN(C)C)c2ccccc2)C3(C)C)c2sccc2n1`?
**A.** Potency (CRL-7250): 1.18 µM (active) and 130 nM (active); Potency (HEK293): 20.9 nM (active) and 10.3 nM (active); Potency (HaCat): 7.43 µM (active); Potency (KB-3-1): 2.35 µM (active) and 2.06 µM (active); Potency (NIH3T3): 1.16 µM (active); Potency (MCC-26): 14.8 µM (active); Potency (MKL-1): 1.48 µM (active); Potency (MKL-2): 2.64 µM (active); Potency (UISO): 1.48 µM (active); Potency (CASKI): 7.94 µM (active); Potency (Es-2): 8.91 µM (active); Potency (HeLa): 8.91 µM (active); Potency (Hek293T): 3.55 µM (active)

**Q.** Which results are given for `Cc1nc(N)ncc1-c1nc(N2CCOCC2)c2sc(C(C)(C)O)cc2n1`?
**A.** Potency (CRL-7250): 2.59 µM (active); Potency (HEK293): 1.18 µM (active) and 1.3 µM (active); Potency (HaCat): 41.8 nM (active) and 130 nM (active); Potency (KB-3-1): 3.66 µM (active); Potency (NIH3T3): 1.87 µM (active) and 920 nM (active); Potency (MCC-13): inactive; Potency (C33A): 1.78 µM (active); Potency (CASKI): 0.501 µM (active); Potency (Hek293T): 3.16 µM (active)

**Q.** For `OCCCNc1cc(-c2ccnc(Nc3cccc(Cl)c3)n2)ccn1`, which Potency (CRL-7250) is on record?
**A.** 46.9 nM (active) and 146 nM (active)

**Q.** And the Potency (HEK293)?
**A.** 209 nM (active) and 231 nM (active)

**Q.** And the Potency (HaCat)?
**A.** 105 nM (active) and 820 nM (active)

**Q.** And the Potency (KB-3-1)?
**A.** 118 nM (active) and 206 nM (active)

**Q.** And the Potency (NIH3T3)?
**A.** 166 nM (active) and 580 nM (active)

**Q.** What about the Potency (MKL-2) of the same molecule?
**A.** 0.296 µM (active)

**Q.** What about the Potency (UISO) of the same molecule?
**A.** 0.148 µM (active)

**Q.** What about the Potency (C33A) of the same molecule?
**A.** 0.562 µM (active)

**Q.** And the Potency (CAOV3)?
**A.** inactive

**Q.** And the Potency (CASKI)?
**A.** 0.398 µM (active)

**Q.** What about the Potency (Es-2) of the same molecule?
**A.** 0.224 µM (active)

**Q.** And the Potency (HeLa)?
**A.** 0.158 µM (active)

**Q.** What about the Potency (Hek293T) of the same molecule?
**A.** 0.199 µM (active)

**Q.** What does the source list for `COc1c(OCCCN2CCOCC2)ccc2c3n(c(=NC(=O)c4cnc(N)nc4)nc12)CCN3`?
**A.** Potency (CRL-7250): 2.29 µM (active); Potency (HEK293): 363 nM (active) and 42.2 nM (active); Potency (KB-3-1): 0.0944 µM (active); Potency (NIH3T3): 2.88 µM (active) and 59.6 nM (active); Potency (MKL-1): inactive; Potency (C33A): 0.316 µM (active); activity change, negative = cytotoxicity (CAOV3): -27.2% [at 11.6 µM]; Potency (CASKI): 0.112 µM (active); Potency (HeLa): 1 µM (active)
